Reference: the supplement of paper PMC3334620
In all, about 33,000 sequences were measured (“E-score (-0.5 to 0.5)”: median about -0.01, highest 2% from about 0.26 on). The full list was thinned out, with the highest values kept by preference.

What follows are sequences tested against Ste12 (UniProt P13574) (assay: PBM E-score (8-mer binding enrichment) (E-score (-0.5 to 0.5)); higher = stronger / more preferred TF binding). Details: protein concentration: 200 nM; construct: GST-DNA-binding domain.
Summary of the method: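 Using PURExpress in vitro transcription/translation, GST-tagged yeast transcription factors were made in full-length or DNA-binding-domain form. These were applied at about 100-200 nM to double-stranded universal all-10-mer Agilent arrays, and bound protein was detected with fluorescent anti-GST. Scans were normalised with masliner before the Universal PBM Analysis Suite assigned E-scores to ungapped eight-base words pooled with their reverse complements.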

UniProt P13574, sequence (P13574 whole entry, the tested form may be a part): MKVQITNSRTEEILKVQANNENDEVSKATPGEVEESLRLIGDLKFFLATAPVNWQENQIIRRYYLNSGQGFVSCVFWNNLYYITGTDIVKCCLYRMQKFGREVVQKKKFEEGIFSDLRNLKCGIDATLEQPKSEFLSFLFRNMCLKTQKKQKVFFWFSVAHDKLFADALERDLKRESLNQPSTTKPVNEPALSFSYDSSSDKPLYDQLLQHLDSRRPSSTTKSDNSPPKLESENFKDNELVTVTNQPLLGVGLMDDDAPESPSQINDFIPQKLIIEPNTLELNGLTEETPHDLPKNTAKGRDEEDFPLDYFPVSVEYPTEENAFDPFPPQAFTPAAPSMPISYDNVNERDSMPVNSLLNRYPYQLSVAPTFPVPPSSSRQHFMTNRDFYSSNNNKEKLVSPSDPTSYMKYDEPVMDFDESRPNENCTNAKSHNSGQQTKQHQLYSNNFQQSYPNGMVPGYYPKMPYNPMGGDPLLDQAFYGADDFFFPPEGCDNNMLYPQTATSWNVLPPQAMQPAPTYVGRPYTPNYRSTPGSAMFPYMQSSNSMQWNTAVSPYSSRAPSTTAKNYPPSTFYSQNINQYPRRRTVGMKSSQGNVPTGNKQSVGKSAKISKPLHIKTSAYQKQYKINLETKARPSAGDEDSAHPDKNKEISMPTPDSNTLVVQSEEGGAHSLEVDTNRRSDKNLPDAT

Sequence	PBM E-score
AACAAACC	0.116
AAACAAAT	0.28
GGTTACAC	-0.0834
AATGAAAG	0.0381
AAAAAGAC	0.153
GCTTAAAA	0.31
TTAACAAA	0.246
CAAACAAA	0.149
CGCCCTTA	-0.0507
ATTGCGAC	0.277
AAGTTTTG	0.116
AACGAAAG	0.0635
AGACAAGC	-0.0877
GTTCGCTA	-0.0318
ATATACAT	0.00017
ATCCGATA	0.063
ATTGGTAC	0.00439
AATTTATC	0.281
ACTACTTC	-0.0884
ACACATCC	-0.0267
GAAACGGC	0.229

Sequence	PBM E-score
AACATAAT	0.286
AGAAGACT	-0.22
ATGAGACC	-0.144
ATACGTGG	-0.0972
ATGGGGTA	-0.0735
GACTCTAA	0.115
CTACCTTA	-0.00289
CGCCTACA	0.0882
CCAGATCC	-0.149
GAAAAAAA	0.369
CTCAAAAA	0.178
CGAGTCAC	-0.0334
GTATTTCA	0.1
AATATCAC	0.107
GTTTCATA	0.481
GCACAGCA	-0.102
CTCAAACA	0.341
CTCCTCAG	-0.11
GTAAAAAA	0.217
ATATCATC	0.141
AGTATGGG	-0.0937

Sequence	PBM E-score
GTAGAAAC	0.0517
AAACGGAC	0.149
CTGTGAGA	-0.0675
AGGGAGGA	-0.192
TGTGAAAA	0.216
AAATTTTG	0.0681
ACGTTTAA	0.0563
GCCCGCCA	-0.0776
CGAAAAGA	0.242
AATGTTAG	-0.00616
AATATCAA	0.283
GCAATCAA	0.0398
ATATCAAA	0.3
AACAAGTT	0.154
GTGAAACA	0.48
ATAAAAGA	0.0538
CTCACCAA	0.284
AGCCTCTC	-0.234
AATTAGTC	0.218
CACTATGG	-0.0915
TATGAAGA	0.0389

Sequence	PBM E-score
ACCACCGG	-0.0277
ATTTAATA	0.267
CCCCGCCC	0.347
CAACATAA	0.189
TCCCCACA	-0.0875
TGGTGAAA	0.277
AAATTGAA	0.185
ATCTAAAC	0.127
TCAAGGCA	-0.169
ATACTAGG	0.119
CGAAACAG	0.244
CCGAAACA	0.376
CGTGTGAA	0.14
ATTCCCTG	0.0875
CGGGAGTC	-0.12
ACGCTGAC	-0.194
GCCGCCCA	0.0226
ACATAGCA	-0.115
CCCGACGA	0.284
CCCTGTTA	0.279
